High-throughput results (PubChem BioAssay)
Hits are enriched below; roughly 3.3% of the tested compounds scored in any of these assays.
AmpC no deterg – blocks E. coli AmpC beta-lactamase in detergent-free assay; P00811; AmpC nitrocefin hydrolysis, absorbance 480 nm, 0.0001% Triton; Potency, µM (series often up to 57.1 µM), without a hit: at the top dose activity change, negative = inhibition, hits mostly inhibitors; 0.52% of 330,000 active; AID 485341;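 further: plate controls were no compound for no effect and no enzyme for full effect; nearly all actives have a fitted effect of over 20% in size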
Target sequence (P00811 whole entry, looked up): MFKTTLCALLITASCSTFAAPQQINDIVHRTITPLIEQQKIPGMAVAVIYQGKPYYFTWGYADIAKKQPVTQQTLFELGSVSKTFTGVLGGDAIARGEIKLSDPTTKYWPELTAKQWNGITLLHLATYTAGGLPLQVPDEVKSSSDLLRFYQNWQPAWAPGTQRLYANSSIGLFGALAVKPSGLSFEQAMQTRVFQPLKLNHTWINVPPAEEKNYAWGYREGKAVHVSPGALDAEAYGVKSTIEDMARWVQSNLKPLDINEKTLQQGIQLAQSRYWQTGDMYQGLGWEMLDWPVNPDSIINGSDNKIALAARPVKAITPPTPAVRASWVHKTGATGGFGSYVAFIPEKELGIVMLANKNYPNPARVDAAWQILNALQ
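20 mM phosphate pH 7.0 + 0.01% (detergent screen) or 0.0001% Triton X-100; 5.3 nM AmpC reagent; cpd preinc 15 min RT; nitrocefin (800 uM stock) to start; A480 q20 s × 4 min; Activity was normalised to no-enzyme and no-compound control wells.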
Sm TGR inh – inhibitors of Schistosoma mansoni thioredoxin glutathione reductase | Q962Y6 | AID 485364 | purified TGR, DTNB reduction, TNB absorbance 405 nm | 3% of 360,000 active | Potency, µM (titrated, usually from 114 µM), without a hit: top-dose activity change, negative = inhibition, hits mostly inhibitors; further: nearly all actives have a fitted effect of over 60% in size
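First, TGR (20 nM dispensed) and NADPH were mixed with compound. Second, a 15 min room-temperature incubation followed. Third, further NADPH and then DTNB were added to start the reaction. Finally, TNB absorbance was monitored kinetically.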
AmpC detergent – AmpC beta-lactamase inhibition with detergent present; P00811; AmpC hydrolysis of nitrocefin, absorbance 480 nm, 0.01% Triton; Potency, µM (highest dose often 114 µM), without a hit: at the highest dose activity change, negative = inhibition, actives largely listed as inhibitors; 0.041% of 370,000 active; AID 485294;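 further: 0% = no-compound wells and -100% = no-enzyme wells; nearly all actives have a fitted effect of over 25% in size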
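20 mM phosphate pH 7.0 + 0.01% (detergent screen) or 0.0001% Triton X-100; 5.3 nM AmpC reagent; cpd preinc 15 min RT; nitrocefin (800 uM stock) to start; A480 q20 s × 4 min; Activity was normalised to no-enzyme and no-compound control wells.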
Active calls of the source: *; ? = inconclusive; nt = not tested or not shown. The call rests on the fitted dose curve; in most records, active means well fitted curve in the direction sought with a large enough effect; inconclusive means small, poorly fitted or top-dose-only effect, or another doubt; inactive means no such curve, though single readings can be large; an effect the other way counts as inactive or inconclusive. Unless noted, on the % scale 0 is the no-effect control and ±100 the full control effect; potency means the concentration at half of the fitted maximal effect.

SMILES | AmpC no deterg | Sm TGR inh | AmpC detergent
O=C(NCC(c1cccs1)S(=O)(=O)c1cccs1)c1ccc(C(F)(F)F)cc1 (configuration not stated) | nt | ? | 1.0%
O=C(/C=C/c1ccccc1)N(Cc1cccc(Cl)c1)C1CCS(=O)(=O)C1 (configuration not stated) | 45.0% | -5.9% | -4.8%
CCc1cccc(NC(=O)C(c2ccccc2)N2Cc3ccccc3C2=O)c1 (configuration not stated) | nt | 1.0% | -0.2%
C=CCNC(=O)c1ccc(-c2cccc([N+](=O)[O-])c2)o1 | -19.0% | ? | -2.8%
CCc1nn(CC(=O)Nc2cccc(C(C)=O)c2)c(=O)c2cc3sccc3n12 | nt | -9.2% | 24.2%
CCOc1ccc(S(=O)(=O)NCC(c2ccco2)S(=O)(=O)c2ccc(C)cc2)cc1 (configuration not stated) | nt | 0.316µM* | 3.8%
O=C1N=C(N2CCN(c3ccccc3)CC2)S/C1=C/c1cccs1 | -31.3% | -0.5% | -3.5%
CCOc1ccccc1NC(=O)C1CCN(S(=O)(=O)c2ccc3c(c2)CCCN3C(C)=O)CC1 | nt | 4.6% | -0.4%
O=C(NC(=S)Nc1ccc(N2CCOCC2)cc1)c1ccco1 | -10.0% | 39.8µM* | ?
Cc1cc(NC(=O)CSc2ncc(C(=O)Nc3ccccc3)c(=O)n2C)no1 | nt | 1.0% | -0.2%
COC(=O)CN1C(C(=O)c2ccccc2)=C(OC(=O)c2ccc(F)cc2)c2ccccc2S1(=O)=O | nt | -12.7% | 0.8%
CCOC(=O)CNC1CC(=O)N(c2ccc(Br)cc2)C1=O (configuration not stated) | -22.8% | 10µM* | 0.7%
CN1CCN(C(=O)c2cc(COc3c(F)cccc3F)on2)CC1c1ccccc1 (configuration not stated) | 173.6% | 3.98µM* | 1.8%
CC1=C(C(=O)Nc2ccc(C)cc2C)C(CC(C)C)n2nc(SCc3ccccc3C)nc2N1 (configuration not stated) | nt | -2.7% | -4.6%
COc1ccc(C(=O)OCC(=O)c2ccc3c(c2)NC(=O)CO3)cc1OC | -21.8% | nt | nt
Cc1ccc(C)c(CNC(=O)CN2C(=O)CSc3ccc(S(=O)(=O)N(C)C)cc32)c1 | nt | 7.1% | -5.3%
CCN(CC)c1ccc2nc3ccccc3[n+](CC)c2c1 | 1.6% | ? | -1.0%
COc1ccccc1N1CCN(C(=O)Cn2cnc3onc(-c4ccc(F)cc4)c3c2=O)CC1 | nt | 8.3% | -6.2%
COc1ccccc1CNC(=O)C(=O)NCC(c1cccs1)S(=O)(=O)c1ccc(F)cc1 (configuration not stated) | nt | -34.6% | 3.2%
Cc1ccc(CN(C(=O)COc2cccc([N+](=O)[O-])c2)c2ccccn2)cc1 | nt | -0.6% | 18.7%
O=C(CCNS(=O)(=O)c1ccc(Cl)cc1)N1CCCC1 | -6.7% | 1.2% | 2.6%
Cc1ccc(CN2CCNC(=O)C2CC(=O)N(C)C2CCCCC2)o1 (configuration not stated) | 21.1% | ? | 1.3%
COc1cccc(CN2CCNC(=O)C2CC(=O)NCCCN2CCCC2=O)c1 (configuration not stated) | 81.2% | 17.8µM* | ?
COc1cc(OC)c(NC(=O)Cn2c(=O)nc(-c3ccccc3)c3ccccc32)cc1Cl | nt | -3.5% | 21.6%
Cc1c(C(=O)OCC(=O)Nc2cccc(S(N)(=O)=O)c2)oc2c1ccc1ccccc12 | 11.2µM* | -0.1% | -2.5%
SMILES | AmpC no deterg | Sm TGR inh | AmpC detergent
CCOC(=O)N1CCN(C(=O)C2CCN(Cc3ccc(O)c(OCC)c3)CC2)CC1 | -15.1% | 31.6µM* | -12.2%
COc1cccc2c1cc1c(=O)n(CC(=O)NCc3ccco3)nc(C)n12 | nt | -1.8% | 1.0%
COc1ccccc1CN(Cc1cc2cc3c(cc2[nH]c1=O)OCCO3)Cc1nnnn1Cc1ccco1 | -19.0% | ? | -4.5%
CC(=O)c1c(C)oc2c1cc(NS(=O)(=O)c1ccc(Br)cc1)c1ccccc12 | nt | 6.1% | 4.7%
CNc1ccc2nc3ccccc3[n+](C)c2c1 | -45.2% | 6.31µM* | 2.7%
CCC(=O)NC(c1ccco1)c1cc(Cl)c2ccccc2c1O (configuration not stated) | -14.3% | ? | 9.5%
Cc1ccc(-c2csc(NC(=O)CSc3nc(C)cc(=O)[nH]3)n2)cc1 | 14.1µM* | -24.0% | -8.5%
COc1ccc(NS(=O)(=O)c2ccc(NC(=S)NC(=O)c3cccc(F)c3)cc2)nn1 | -28.3% | 44.7µM* | -3.5%
CC(=O)/C(=C\N(C)C)Sc1ccc(Cl)cc1 | -19.2% | ? | -7.5%
Cc1ccc2nc(NC(=O)C3CCN(S(=O)(=O)c4cccs4)CC3)sc2c1 | -22.3% | 1.1% | 5.7%
CCOC(=O)N1CCC(NC(=O)Cn2cc3c(n2)CCCC3)CC1 | 2.82µM* | -0.8% | ?
OC(c1ccc(F)cc1)(C1CCCCC1)C(CN1CCOCC1)c1ccccc1 (configuration not stated) | 88.4% | 89.1µM* | ?
CCn1c(=O)cc(SCC(=O)NCCc2ccc(OC)cc2OC)c2ccccc21 | nt | 7.4% | -3.5%
Cc1ccc(-c2c3c(=O)n(C)c(=O)n(C)c3c3c(C)nc4ccccc4n23)cc1 | nt | 1.1% | 7.0%
COc1ccc(C(CC(=O)NCc2ccccc2Cl)N2Cc3ccccc3C2=O)cc1OC (configuration not stated) | nt | -1.5% | 5.8%
CCOc1ccc(C(=O)N2CC(=O)Nc3ccc(F)cc3C2c2ccc(F)cc2)cc1 (configuration not stated) | nt | 5.3% | 9.1%
C=C1CCN(Cc2ccccc2)S(=O)(=O)c2ccccc21 | -25.0% | -5.4% | -2.0%
Cc1ccccc1C(=O)NNC(=O)/C=C\C(=O)O | -12.6% | 2µM* | -10.8%
Cc1cc(Cl)ccc1NC(=O)C1CCN(c2nnc(-n3c(C)ccc3C)s2)CC1 | nt | -32.3% | 18.1%
CCN(c1ccc(C)cc1)S(=O)(=O)c1nnc(NC(=O)c2ccco2)s1 | -30.1% | 22.4µM* | ?
CC(=O)C1=NOC2C(=O)N(c3ccccc3)C(=O)C12 (configuration not stated) | -14.9% | 11.2µM* | -2.6%
Cc1c(O)c(CN2CCCC2)cc2c3c(c(=O)oc12)CCC3 | -8.8% | ? | 6.7%
O=c1c(S(=O)(=O)c2ccccc2)cn(Cc2cccc(F)c2)c2cc(N3CCOCC3)c(F)cc12 | nt | 0.3% | -0.5%
O=C(/C=C/c1ccco1)Nc1nc(-c2ccccn2)cs1 | -44.1% | 12.6µM* | 0.0%
O=C(O)c1ccc(S(=O)(=O)c2ccc([N+](=O)[O-])cc2[N+](=O)[O-])cc1 | -27.9% | 0.1µM* | ?
SMILES | AmpC no deterg | Sm TGR inh | AmpC detergent
COc1cccc(-c2nn(C)c3sc(C(=O)NCc4ccc(OC)cc4OC)cc23)c1 | nt | 10.5% | 4.3%
Cc1cc(C)cc(N2C(=O)CC(c3ccccc3)CC2=O)c1 | -9.7% | -5.2% | -4.4%
CC(=O)NCc1nc2cccnc2n1Cc1ccccc1 | nt | 4.1% | 5.7%
COc1ccc(CNC(=O)c2cnc3sc(N4CCCC4)nn3c2=O)cc1OC | nt | -7.2% | 2.8%
O=C(CCCSc1ccccc1)Nc1nc(-c2ccco2)c(-c2ccco2)s1 | 28.2µM* | ? | -5.0%
CCN(Cc1ccccc1)C(=O)Nc1ccc2c(c1)N(C)C(=O)c1ccccc1S2 | nt | -12.9% | 22.8%
CCCc1nn2c(=O)cc(COC(=O)c3ccc(NC(=O)c4cccs4)cc3)nc2s1 | nt | 1.8% | 16.9%
COc1cc(C2CC(=O)N(Cc3ccc(F)cc3)c3ccccc3S2)cc(OC)c1OC (configuration not stated) | nt | 8.9% | 1.7%
CN(Cc1ccccc1)C(=O)c1ccc([N+](=O)[O-])o1 | -20.1% | 39.8µM* | 2.4%
CCCCN(C)C(=O)Cn1cnc2sc(C)c(S(=O)(=O)N3CCC(C)CC3)c2c1=O | nt | -5.3% | 7.1%
